# Screens deposited in PubChem by several laboratories.
# CR mimetic SO – lowers age-related superoxide in aged yeast cells. S. cerevisiae aged cells, superoxide DHE fluorescence; active compounds read low. superoxide response (% of plate mean), % at 10 µM. 330,000 tested, 0.18% active. AID 2690;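 active means superoxide response under a set limit, about three screen SD below normal, cut at about 65% in these data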;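 further: yeast aged for seven days with compound at 30 °C before DHE staining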
# PLCb3 inh – blocks human PLC-beta3 enzyme activity | Q01970 | Purified PLC-beta3, fluorogenic substrate, fluorescence | inhibition, % at 12.2 µM | 370,000 tested, 0.18% active | AID 720704; in the data active means inhibition above about 11%
# AHR activator – human AHR activation | 320,000 tested, 2.5% active | AID 2796 | AHR-responsive luciferase reporter cells, luminescence | activation, % at 5 µM; in the data active means activation above about 47%
# PLCg1 inh – inhibitors of human phospholipase C gamma1 | P19174 | purified PLC-gamma1, fluorogenic substrate, fluorescence | inhibition, % at 12.2 µM | 370,000 tested, 0.84% active
# sPLA2-III inh – Blocks human group III sPLA2 activity. AID 743126. inhibition, % at 12.2 µM. Q9NZ20. QFRET BODIPY PC-A2 liposome hydrolysis, fluorescence. 370,000 tested, 0.56% active;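 active means inhibition above mean plus 3 SD of compounds lying within the high and low control bounds, cut at about 19% in these data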
# HIF act – HIF pathway transcriptional activation; 300,000 tested, 0.32% active; AID 1910; U2OS HRE-luciferase reporter, luminescence; normalized: DMSO 0%, desferrioxamine 100%; activation, % at 7.5 µM (by protocol);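 active means mean activation of at least 10% of the iron chelator positive control signal, with at least half of replicates also reaching 10%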
# AHR act cf – human AHR activation, confirmation | shares compounds with AHR activator | human cells, AHR-responsive luciferase reporter, luminescence | activation, % at 9 µM | 2,300 tested, 87% active | AID 2845; in the data active means activation above about 49%;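 further: HepG2 hepatoma cells carrying a DRE-driven firefly luciferase reporter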
# PXR counter – counter-screen for AHR activators: human PXR activators | shares compounds with AHR activator | cell-based PXR reporter, luciferase luminescence | 2,300 tested, 88% active | AID 434939 | activation, % at 11.6 µM; in the data active means activation above about 11%;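 further: human hepatoma DPX-2 cells expressing full-length human PXR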
# PLCgamma1 ctr – counter-screen for PLC-beta3 inhibitors: inhibitors of human PLC-gamma1; inhibition, % at 12.3 µM; purified PLC-gamma1, fluorogenic substrate, fluorescence; 3,300 tested, 3.1% active; shares compounds with PLCg1 inh
# PLCbeta3 conf – confirmation of human PLC-beta3 inhibitors. shares compounds with PLCg1 inh. purified PLC-beta3, fluorogenic substrate fluorescence. inhibition, % at 12.3 µM. 3,300 tested, 1% active. AID 743261; in the data active means inhibition above about 11%
# Numbers stand for hits; . = inactive; / = no result shown. Compounds with a hit are over-represented: about 3.9% of the library has one in this group of screens. Unless noted, no stated cut-off is given here; in the data, active means inhibition above about 9.5%; inactive means the rest.
SMILES,CR mimetic SO,PLCb3 inh,AHR activator,PLCg1 inh,sPLA2-III inh,HIF act,AHR act cf,PXR counter,others
CCOc1ccccc1-c1nc(-c2ccc(NC(=O)c3ccc(Br)o3)cc2)no1,.,.,123,.,.,.,106,19,
Cc1nnc(NC(=O)CSc2nnnn2Cc2ccccc2)s1,.,.,.,.,.,.,/,/,
N#CC1=C(N)Nc2nc3ccccc3n2C1c1ccc(Cl)cc1 (stereo not given),.,.,99,.,.,.,69,49,
COC1CCN(C(=O)c2cc(COc3ccc(-n4cncn4)cc3)on2)CC1,.,.,.,.,.,.,/,/,
O=C(Nc1ncccc1O)c1ccc(NS(=O)(=O)c2ccc3[nH]c(=O)[nH]c3c2)cc1,/,.,/,.,.,/,/,/,
Cn1c2ccccc2c(=O)c2ccc(NCCc3cccs3)cc21,.,.,110.6,.,.,/,.,112.5,
O=C(N/N=C/c1ccsc1)c1c[nH]c2ccccc12,.,.,127.8,.,.,.,114.8,21.9,
CCOC(=O)Cc1c(C)nc2c(-c3cccc(Br)c3)cnn2c1C,.,.,100,.,.,.,116,21,
Cc1ccc(CNC(=O)C(=O)NCC(c2ccco2)N2CCOCC2)cc1 (stereo not given),.,.,.,.,.,.,/,/,
COc1cc(NC(=O)C/C(C)=N/NC(=O)Cc2ccccc2)c(OC)cc1Cl,.,.,147.3,.,.,.,.,15.5,
O=C(C(=Cc1ccccc1)CN1CCCCC1)c1ccccc1,/,.,/,.,.,/,/,/,
Cn1ncc2c(Nc3ccc(Br)cc3)nc(Nc3ccc(Br)cc3)nc21,.,.,112,.,.,.,104,13,
CC(C)c1ccc(NC(=O)c2cc(Br)ccc2Br)cc1,.,.,.,.,.,.,/,/,
O=C(c1ccco1)c1coc2c1cc(O)c1ccccc12,.,.,89,.,.,.,120,18,
Cc1cc(C)c2nc(-c3ccccn3)cc(C(=O)NCc3cc(C)n(C)n3)c2c1,.,.,.,.,.,.,/,/,
O=C(COc1cc2oc(=O)c3c(c2cc1Cl)CCC3)NCCN1CCOCC1,.,.,.,.,.,.,/,/,
O=C(Cn1nc(C(F)(F)F)c2c1CCCCC2)N1CCOCC1,.,.,.,.,.,.,/,/,
Cc1cccc2sc(NNC(=O)C3COc4ccccc4O3)nc12 (stereo not given),.,.,94.5,.,.,.,.,19.8,
Oc1c(N=Nc2nn[nH]n2)ccc2ccccc12,/,.,/,.,.,/,/,/,
COc1ccc2c(c(-c3ccccc3)cn2C)c1-c1ccccc1,/,.,/,.,.,/,/,/,
Fc1ccc(/C=N/NC(=S)Nc2ccc(Cl)cc2Cl)cc1,.,.,84,.,.,.,107,.,
CC(C)c1ccc(NC(=O)N2CCc3ccccc3C2)cc1,.,.,114.0,.,.,.,96.2,92.7,
C=CCn1c(C)nnc1SCC(=O)Nc1nccs1,.,.,.,.,.,.,/,/,
Cc1ccc(-c2nc3cccnc3s2)cc1NS(=O)(=O)c1ccc2c(c1)CCCC2,.,.,93,.,.,.,56,154,
COc1ccc(-c2nnc(SCC(=O)NN=Cc3c(O)ccc4ccccc34)n2-c2ccc(OC)cc2)cc1,/,.,/,.,.,/,/,/,
SMILES,CR mimetic SO,PLCb3 inh,AHR activator,PLCg1 inh,sPLA2-III inh,HIF act,AHR act cf,PXR counter,others
O=S1(=O)CC2c3ccc(F)cc3CN2CN1Cc1ccc(F)cc1 (stereo not given),/,.,/,.,.,/,/,/,
Fc1ccc2nc3[nH]c4ccccc4c3nc2c1,.,.,134,.,.,.,189,21,
COCc1cc(=O)[nH]c(Nc2nc3ccccc3o2)n1,.,.,130.1,.,.,.,73.8,19.3,
Cc1cc(C)c2nc(SCC(=O)N3CC(=O)Nc4ccccc43)c(C#N)cc2c1,.,.,92,.,.,.,76,77,
CC(C)(C)NC(=S)N/N=C/c1c(Cl)cccc1Cl,.,.,103.2,.,.,.,.,131.0,
O=C1c2ccccc2C(=O)N1c1ccc(Cl)cc1,.,/,87.8,/,/,.,61.9,13.2,
Cn1c(=O)c([N+](=O)[O-])c(NCc2ccc3c(c2)OCO3)c2ccccc21,.,.,88.8,.,.,.,98.6,86.5,
Cc1cccc(NC(=S)NNC(=O)CCn2nc(C)c([N+](=O)[O-])c2C)c1,.,.,.,.,.,.,/,/,
O=C(Nc1nccs1)c1sc2cc(Cl)ccc2c1Cl,.,.,80.3,.,.,.,110.0,18.1,
COc1cc(NC(=O)CN2C(=O)c3ccccc3S2(=O)=O)cc(OC)c1,.,.,.,.,.,/,/,/,
COc1cc(-c2nc(-c3ccccc3)c(-c3ccc(F)cc3)[nH]2)cc2c1OCO2,.,.,116,.,.,.,84,66,
COC(=O)c1[nH]c2ccccc2c1NC(=O)Oc1ccccc1,.,.,95.4,.,.,.,48.2,19.1,
O=C(CN1CCN(Cc2ccccc2)CC1)N/N=C\c1ccccc1[N+](=O)[O-],/,.,/,.,.,/,/,/,
Cc1cc(N)n2ncc(-c3cccc(Br)c3)c2n1,.,.,93,.,.,/,125,34,
C/C(=N/O)c1cccc(N2Cc3ccccc3C2)c1,.,.,.,.,.,.,/,/,
CCOc1ccc(C(=O)CSc2nnc(SCc3ccc(Cl)cc3)s2)cc1,/,.,/,.,.,/,/,/,
COc1cc(-c2nc(-c3ccc(Br)o3)no2)cc(OC)c1OC,.,.,91.4,.,.,.,84.3,13.9,
CC(C)c1[nH]nc2c1C(c1ccc(F)cc1)N(Cc1ccccc1)C2=O (stereo not given),/,.,/,.,.,/,/,/,
Cc1ccc(Nc2n[nH]c(C)c2[N+](=O)[O-])c(C)c1,.,.,132.1,9.6,.,.,126.8,15.0,PLCgamma1 ctr=.;PLCbeta3 conf=.
CCN(CC)CCCOC(=O)C(c1ccccc1)c1ccccc1,.,.,.,.,.,.,/,/,
Clc1ccccc1N/N=C/c1ccc2c(c1)OCO2,.,.,80,.,.,.,66,35,
CC(C)CN1C(=O)[C@@]2(CC(=O)N(C)C2c2ccccc2)c2cc(-n3cc(C(C)(C)O)nn3)ccc21 (stereo not given in full),/,.,/,.,.,/,/,/,
CN(Cc1ccccc1)C(=O)c1ccc(NC(=O)Cc2cccc(NC(=O)C3CCN(C(=O)C4CCCC4)CC3)c2)cc1,.,.,.,.,.,/,/,/,
Cc1ccc(C(=O)N2CCCC(Nc3ccc(F)cc3)C2)cc1C (stereo not given),.,.,.,.,.,.,/,/,
C#CCn1c2ccccc2c2nc3ccccc3nc21,.,.,88,.,.,.,191,49,
CC1=NN(c2ccccc2)C(=O)/C1=C/c1cccs1,.,15.8,83.8,25.3,.,.,86.5,36.8,PLCgamma1 ctr=.;PLCbeta3 conf=.
c1ccc(-c2ccc(C3=Nn4c(nnc4-c4ccccn4)SC3)cc2)cc1,/,.,/,.,.,/,/,/,
C[C@H](c1ccccc1)N1C[C@@H](COCc2ccccc2)Oc2cccc(Oc3ccc(F)cc3)c2S1(=O)=O,/,.,/,.,.,/,/,/,
